Targets include JUNB;JUN (Homo sapiens;Homo sapiens, UniProt P17275;P05412 259-332;243-316, |); JUNB;ATF4 (Homo sapiens;Homo sapiens, UniProt P17275;P18848 259-332;269-346, |); BATF;CEBPA (Homo sapiens;Homo sapiens, UniProt Q16520;P49715 17-90;273-345, |); FOSL1;CEBPA (Homo sapiens;Homo sapiens, UniProt P15407;P49715 96-169;273-345, |); FOSL1;JUN (Homo sapiens;Homo sapiens, UniProt P15407;P05412 96-169;243-316, |); FOS;ATF3 (Homo sapiens;Homo sapiens, UniProt P01100;P18847 128-201;77-150, |); FOS;ATF4 (Homo sapiens;Homo sapiens, UniProt P01100;P18848 128-201;269-346, |); FOS;BATF3 (Homo sapiens;Homo sapiens, UniProt P01100;Q9NR55 128-201;26-99, |).

Holding throughout (assay): SELEX-seq (CSI, HT-SELEX, round 3); SELEX-seq: 1x PBS (10 mM phosphate, 137 mM NaCl, 2.7 mM KCl) pH 7.6, 2.5 mM DTT, 50 ng/ul poly dI-dC, 0.1% BSA, 50 nM biotinylated bZIP (1:3 with partner for heterodimers), 100 nM library, room temperature, 1 h, 3 rounds; high values mean tight binding
Holding throughout (conditions): protein: recombinant;recombinant; copies: 1;1; dsDNA, one strand shown

The target of the next test is T1, BATF3;BATF3 (Homo sapiens;Homo sapiens, UniProt Q9NR55;Q9NR55 26-99;26-99, |).
T1 sequence 1: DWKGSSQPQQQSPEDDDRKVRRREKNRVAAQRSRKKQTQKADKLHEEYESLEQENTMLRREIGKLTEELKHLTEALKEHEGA
T1 sequence 2: T1 sequence 1

In the next test the target is T2, ATF2;ATF2 (Homo sapiens;Homo sapiens, UniProt P15336;P15336 343-417;343-417, |).
T2 sequence 1: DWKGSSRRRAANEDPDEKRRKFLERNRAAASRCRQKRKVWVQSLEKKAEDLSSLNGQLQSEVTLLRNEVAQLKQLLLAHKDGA
T2 sequence 2: T2 sequence 1

Another test deals with T3, XBP1;XBP1 (Homo sapiens;Homo sapiens, UniProt P17861;P17861 61-138;61-138, |).
T3 sequence 1: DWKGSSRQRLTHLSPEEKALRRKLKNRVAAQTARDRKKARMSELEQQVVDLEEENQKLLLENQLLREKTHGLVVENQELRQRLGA
T3 sequence 2: T3 sequence 1

The next test addresses T4, DBP;DBP (Homo sapiens;Homo sapiens, UniProt Q10586;Q10586 246-324;246-324, |).
T4 sequence 1: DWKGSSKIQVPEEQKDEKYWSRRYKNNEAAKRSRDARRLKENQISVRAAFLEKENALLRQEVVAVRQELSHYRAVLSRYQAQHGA
T4 sequence 2: T4 sequence 1

The next test has as its target T5, JUNB;ATF3 (Homo sapiens;Homo sapiens, UniProt P17275;P18847 259-332;77-150, |).
T5 sequence 1: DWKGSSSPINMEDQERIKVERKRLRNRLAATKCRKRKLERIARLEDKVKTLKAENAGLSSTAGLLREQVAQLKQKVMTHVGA
T5 sequence 2: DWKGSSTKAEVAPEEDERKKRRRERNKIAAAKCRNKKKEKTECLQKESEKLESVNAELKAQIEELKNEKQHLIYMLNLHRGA

The next test addresses T6, JUNB;CEBPG (Homo sapiens;Homo sapiens, UniProt P17275;P53567 259-332;52-130, |).
T6 sequence 1: T5 sequence 1
T6 sequence 2: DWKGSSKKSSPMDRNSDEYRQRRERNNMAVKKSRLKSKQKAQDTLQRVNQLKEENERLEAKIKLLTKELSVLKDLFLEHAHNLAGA

In another test the target is T7, JUNB;BATF3 (Homo sapiens;Homo sapiens, UniProt P17275;Q9NR55 259-332;26-99, |).
T7 sequence 1: T5 sequence 1
T7 sequence 2: T1 sequence 1

The target of the next test is T8, JUNB;ATF2 (Homo sapiens;Homo sapiens, UniProt P17275;P15336 259-332;343-417, |).
T8 sequence 1: T5 sequence 1
T8 sequence 2: T2 sequence 1

Another test addresses T9, JUNB;DBP (Homo sapiens;Homo sapiens, UniProt P17275;Q10586 259-332;246-324, |).
T9 sequence 1: T5 sequence 1
T9 sequence 2: T4 sequence 1

Another test addresses T10, BATF;ATF3 (Homo sapiens;Homo sapiens, UniProt Q16520;P18847 17-90;77-150, |).
T10 sequence 1: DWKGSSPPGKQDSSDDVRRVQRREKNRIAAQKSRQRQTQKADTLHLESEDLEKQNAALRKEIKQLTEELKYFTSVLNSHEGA
T10 sequence 2: T5 sequence 2

Another test addresses T11, FOSL1;ATF3 (Homo sapiens;Homo sapiens, UniProt P15407;P18847 96-169;77-150, |).
T11 sequence 1: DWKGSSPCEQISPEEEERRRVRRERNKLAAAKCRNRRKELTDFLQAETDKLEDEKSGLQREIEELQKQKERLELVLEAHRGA
T11 sequence 2: T5 sequence 2

A further test addresses T12, FOSL1;BATF3 (Homo sapiens;Homo sapiens, UniProt P15407;Q9NR55 96-169;26-99, |).
T12 sequence 1: T11 sequence 1
T12 sequence 2: T1 sequence 1

JUNB;JUN, sequence (P05412 other isoform, or with tags, fused parts or gaps |): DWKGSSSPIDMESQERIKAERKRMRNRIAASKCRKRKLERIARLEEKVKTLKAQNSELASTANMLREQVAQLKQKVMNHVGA
JUNB;ATF4, sequence (P18848 other isoform, or with tags, fused parts or gaps |): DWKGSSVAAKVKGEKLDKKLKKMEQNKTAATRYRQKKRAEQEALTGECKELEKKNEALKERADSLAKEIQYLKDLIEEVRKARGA
FOS;ATF3, sequence (P01100 other isoform, or with tags, fused parts or gaps |, chain 1 of 2, one chain of several): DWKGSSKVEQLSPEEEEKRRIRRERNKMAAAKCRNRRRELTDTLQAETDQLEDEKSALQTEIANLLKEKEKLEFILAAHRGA
FOS;BATF3, sequence (P01100 other isoform, or with tags, fused parts or gaps |): as the sequence (P01100 other isoform, or with tags, fused parts or gaps |, chain 1 of 2, one chain of several) above
FOS;ATF4, sequence (P01100 other isoform, or with tags, fused parts or gaps |, chain 1 of 2): as the sequence (P01100 other isoform, or with tags, fused parts or gaps |, chain 1 of 2, one chain of several) above
FOS;ATF4, sequence (P18848 other isoform, or with tags, fused parts or gaps |, chain 2 of 2): as the sequence (P18848 other isoform, or with tags, fused parts or gaps |) above
BATF;CEBPA, sequence (P49715 other isoform, or with tags, fused parts or gaps |): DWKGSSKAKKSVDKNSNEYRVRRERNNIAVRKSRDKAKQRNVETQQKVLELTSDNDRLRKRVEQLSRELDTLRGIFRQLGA

For the sequence ATGACGTAAT, the binding signal is 0.0127 relative CSI intensity (max = 1) in the test with BATF3;BATF3; 0.289 relative CSI intensity (max = 1) with ATF2;ATF2; 0.00422 relative CSI intensity (max = 1) with XBP1;XBP1; 0.487 relative CSI intensity (max = 1) in the test with DBP;DBP; 0.166 relative CSI intensity (max = 1) with JUNB;ATF3; 0.17 relative CSI intensity (max = 1) with JUNB;CEBPG. In addition, the binding signal in the test with JUNB;JUN is 0.0997 relative CSI intensity (max = 1); in the test with JUNB;ATF4, 0.0439 relative CSI intensity (max = 1); in the test with JUNB;BATF3 it was 0.0919 relative CSI intensity (max = 1); in the test with JUNB;ATF2, 0.151 relative CSI intensity (max = 1); with JUNB;DBP it was 0.727 relative CSI intensity (max = 1); with BATF;ATF3, 0.0836 relative CSI intensity (max = 1). Further, the binding signal with BATF;CEBPA is 0.00231 relative CSI intensity (max = 1); with FOSL1;ATF3, 0.0529 relative CSI intensity (max = 1); with FOSL1;CEBPA, 0.208 relative CSI intensity (max = 1); in the test with FOSL1;JUN it was 0.0392 relative CSI intensity (max = 1); in the test with FOSL1;BATF3, 0.0576 relative CSI intensity (max = 1); in the test with FOS;ATF3, 0.0389 relative CSI intensity (max = 1). Further, the binding signal is 0.0605 relative CSI intensity (max = 1) with FOS;ATF4 and 0.0787 relative CSI intensity (max = 1) in the test with FOS;BATF3.
As to ATGACGCAAT, the binding signal with BATF3;BATF3 was 0.00125 relative CSI intensity (max = 1); with ATF2;ATF2, 0.0881 relative CSI intensity (max = 1); with XBP1;XBP1, 0.00105 relative CSI intensity (max = 1); with DBP;DBP, 0.0702 relative CSI intensity (max = 1); with JUNB;ATF3, 0.0139 relative CSI intensity (max = 1); in the test with JUNB;CEBPG, 0.308 relative CSI intensity (max = 1). For the same sequence, the binding signal was 0.0103 relative CSI intensity (max = 1) with JUNB;JUN; 0.0028 relative CSI intensity (max = 1) with JUNB;ATF4; 0.026 relative CSI intensity (max = 1) in the test with JUNB;BATF3; 0.00356 relative CSI intensity (max = 1) in the test with JUNB;ATF2; 0.162 relative CSI intensity (max = 1) with JUNB;DBP; 0.0223 relative CSI intensity (max = 1) in the test with BATF;ATF3. Also, the binding signal with BATF;CEBPA is 0.00768 relative CSI intensity (max = 1); with FOSL1;ATF3 it was 0.0466 relative CSI intensity (max = 1); with FOSL1;CEBPA, 0.765 relative CSI intensity (max = 1); with FOSL1;JUN, 0.0151 relative CSI intensity (max = 1); with FOS;ATF3 it was 0.0598 relative CSI intensity (max = 1); with FOS;ATF4 it was 0.0149 relative CSI intensity (max = 1). In addition, the binding signal with FOS;BATF3 is 0.00954 relative CSI intensity (max = 1).
With ATGACGGAAT, the binding signal with ATF2;ATF2 was 0.0134 relative CSI intensity (max = 1); with JUNB;ATF3 it was 0.00128 relative CSI intensity (max = 1); with JUNB;CEBPG, 0.00175 relative CSI intensity (max = 1); with JUNB;JUN, 0.0196 relative CSI intensity (max = 1); in the test with JUNB;BATF3, 0.00175 relative CSI intensity (max = 1); with JUNB;DBP it was 0.0141 relative CSI intensity (max = 1). For the same sequence, the binding signal was 0.019 relative CSI intensity (max = 1) with BATF;ATF3; 0.0493 relative CSI intensity (max = 1) with FOSL1;ATF3; 0.00381 relative CSI intensity (max = 1) in the test with FOSL1;CEBPA; 0.00225 relative CSI intensity (max = 1) in the test with FOSL1;JUN; 0.0362 relative CSI intensity (max = 1) with FOS;ATF3; 0.00272 relative CSI intensity (max = 1) in the test with FOS;ATF4.
ATGACGTCAT: the binding signal in the test with BATF3;BATF3 was 0.904 relative CSI intensity (max = 1); with ATF2;ATF2, 1 relative CSI intensity (max = 1); in the test with XBP1;XBP1, 0.222 relative CSI intensity (max = 1); with DBP;DBP it was 0.0564 relative CSI intensity (max = 1); with JUNB;ATF3 it was 1 relative CSI intensity (max = 1); in the test with JUNB;CEBPG, 0.0649 relative CSI intensity (max = 1). The binding signal with JUNB;JUN is 0.769 relative CSI intensity (max = 1); with JUNB;ATF4, 1 relative CSI intensity (max = 1); in the test with JUNB;BATF3, 1 relative CSI intensity (max = 1); in the test with JUNB;ATF2, 1 relative CSI intensity (max = 1); with JUNB;DBP it was 1 relative CSI intensity (max = 1); with BATF;ATF3, 0.113 relative CSI intensity (max = 1). The binding signal in the test with BATF;CEBPA is 0.00178 relative CSI intensity (max = 1); with FOSL1;ATF3, 0.156 relative CSI intensity (max = 1); with FOSL1;CEBPA it was 0.261 relative CSI intensity (max = 1); in the test with FOSL1;JUN, 0.478 relative CSI intensity (max = 1); in the test with FOSL1;BATF3, 0.282 relative CSI intensity (max = 1); with FOS;ATF3 it was 0.117 relative CSI intensity (max = 1). Moreover, the binding signal in the test with FOS;ATF4 and in the test with FOS;BATF3 was 1 relative CSI intensity (max = 1) throughout.
On to CCTGACGTCA, for which the binding signal with BATF3;BATF3 was 0.0069 relative CSI intensity (max = 1); with ATF2;ATF2 it was 0.144 relative CSI intensity (max = 1); in the test with JUNB;ATF3, 0.031 relative CSI intensity (max = 1); with JUNB;CEBPG, 0.00362 relative CSI intensity (max = 1); with JUNB;JUN, 0.0172 relative CSI intensity (max = 1); in the test with JUNB;ATF4, 0.0113 relative CSI intensity (max = 1). The binding signal with JUNB;BATF3 was 0.0239 relative CSI intensity (max = 1); with JUNB;ATF2, 0.0143 relative CSI intensity (max = 1); with JUNB;DBP, 0.0067 relative CSI intensity (max = 1); in the test with BATF;ATF3, 0.0203 relative CSI intensity (max = 1); with FOSL1;ATF3, 0.0517 relative CSI intensity (max = 1); in the test with FOSL1;CEBPA, 0.00677 relative CSI intensity (max = 1). The binding signal in the test with FOSL1;JUN is 0.00953 relative CSI intensity (max = 1); with FOSL1;BATF3, 0.0211 relative CSI intensity (max = 1); with FOS;ATF3 it was 0.0295 relative CSI intensity (max = 1); with FOS;ATF4, 0.0251 relative CSI intensity (max = 1); with FOS;BATF3, 0.0279 relative CSI intensity (max = 1).
As for ATGATGCAAT, the binding signal in the test with ATF2;ATF2 was 0.00515 relative CSI intensity (max = 1); with DBP;DBP it was 0.00594 relative CSI intensity (max = 1); with JUNB;CEBPG, 0.252 relative CSI intensity (max = 1); in the test with JUNB;JUN it was 0.0548 relative CSI intensity (max = 1); in the test with JUNB;BATF3, 0.00368 relative CSI intensity (max = 1); in the test with JUNB;DBP, 0.0471 relative CSI intensity (max = 1). Further, the binding signal is 0.0115 relative CSI intensity (max = 1) with BATF;CEBPA; 0.00412 relative CSI intensity (max = 1) in the test with FOSL1;ATF3; 0.368 relative CSI intensity (max = 1) with FOSL1;CEBPA; 0.00257 relative CSI intensity (max = 1) with FOSL1;JUN; 0.00287 relative CSI intensity (max = 1) in the test with FOSL1;BATF3; 0.0114 relative CSI intensity (max = 1) with FOS;ATF3. Also, the binding signal with FOS;ATF4 was 0.00384 relative CSI intensity (max = 1).

The values above are taken from publication PMC5349851, “Combinatorial bZIP dimers display complex DNA-binding specificity landscapes”.
